Experimental data: PubChem BioAssay (NCATS)
Records with an inconclusive call do not appear. A call without a number means that no potency is given here. A number with no mark means an inactive call. Activity calls are given as the source filed them. Calls follow the shape of the dose curve; as a rule, active = well fitted curve in the direction sought with a large enough effect; inconclusive = small, poorly fitted or top-dose-only effect, or another doubt; inactive = no such curve, though single readings can be large; an effect the other way counts as inactive or inconclusive.

What was measured:
[1] = target: Aldehyde dehydrogenase, mitochondrial (Homo sapiens) (UniProt P05091); test: qHTS for Inhibitors of the Aldehyde Dehydrogenase Family (ALDH2) Primary screen (AID 2061308); also: nearly all actives have a fitted effect of over 55% in size
[2] = target: Retinaldehyde dehydrogenase 3 (Homo sapiens) (UniProt P47895); test: qHTS for Inhibitors of the Aldehyde Dehydrogenase Family (ALDH1A3) Primary screen (AID 2061315)
[3] = BET inhibitor-based combinations targeting novel dependencies in MECOM-rearranged (r) AML: SET-2 cell line (AID 2202231); conditions: SET-2 AML cells viability, CellTiter-Glo luminescence, 48 h; viability: stronger effect = lower value, concentration not given here; also: nearly all actives have a fitted effect of over 35% in size; also: potency is read from the fitted curve at half-maximal effect
Summary of the method: (§1)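 AML cell lines seeded at 500 cells/well, treated with 11-point dose curves for 48 h. Viability by CellTiter-Glo luminescence, normalised to DMSO and empty wells; activity expressed as AUC and per-cell-line Z-transformed AUC.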

[4] = BET inhibitor-based combinations targeting novel dependencies in MECOM-rearranged (r) AML: OCI-AML3 cell line (AID 2202232); conditions: Potency: OCI-AML3 viability; also: nearly all actives have a fitted effect of over 35% in size; also: potency is read from the fitted curve at half-maximal effect
Summary of the method: as §1

[5] = BET inhibitor-based combinations targeting novel dependencies in MECOM-rearranged (r) AML: MV-4-11 cell line (AID 2202233); also: nearly all actives have a fitted effect of over 45% in size; also: potency is read from the fitted curve at half-maximal effect
Summary of the method: (§2)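 Cells at 500/well were exposed for 48 hr to MIPE v5.0 drugs as 11-point dose curves. Viability was read by CellTiter-Glo luminescence and normalized to DMSO and empty-well controls. Activity was expressed as AUC and per-cell-line Z-AUC.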

[6] = BET inhibitor-based combinations targeting novel dependencies in MECOM-rearranged (r) AML: HNT-34 cell line (AID 2202234); also: nearly all actives have a fitted effect of over 35% in size; also: potency is read from the fitted curve at half-maximal effect
Summary of the method: as §2

[7] = BET inhibitor-based combinations targeting novel dependencies in MECOM-rearranged (r) AML: UCSD-AML1 cell line (AID 2202235); also: nearly all actives have a fitted effect of over 40% in size; also: potency is read from the fitted curve at half-maximal effect
Summary of the method: as §2

[8] = BET inhibitor-based combinations targeting novel dependencies in MECOM-rearranged (r) AML: AML-191 cell line (AID 2202236; also: nearly all actives have a fitted effect of over 35% in size; also: potency is read from the fitted curve at half-maximal effect)
Summary of the method: as §1

[9] = BET inhibitor-based combinations targeting novel dependencies in MECOM-rearranged (r) AML: AML-194 cell line (AID 2202237; also: nearly all actives have a fitted effect of over 40% in size; also: potency is read from the fitted curve at half-maximal effect)
Summary of the method: as §1

Compound: CCN1CCN(Cc2ccc(Nc3ncc(F)c(-c4cc(F)c5nc(C)n(C(C)C)c5c4)n3)nc2)CC1
- Potency [1]: inactive
- Potency [2]: inactive
- Potency [3]: 5.9 µM (active)
- Potency [4]: 23.5 µM (active)
- Potency [5]: 0.296 µM (active)
- Potency [6]: 5.9 µM (active)
- Potency [7]: 0.662 µM (active)
- Potency [8]: 2.95 µM (active)
- Potency [9]: 2.09 µM (active)

Compound: COC(=O)CC(C)(O)CC(=O)OCc1ccc(O[C@@H]2O[C@H](CO)[C@@H](O)[C@H](O)[C@H]2O)cc1 (stereo not given in full)
- Potency [1]: inactive
- Potency [2]: inactive

Compound: c1ccc(-c2oc3ncnc(NC[C@@H]4CCCO4)c3c2-c2ccccc2)cc1
- Potency [1]: inactive
- Potency [2]: inactive
- viability [3]: 86.5%
- Potency [5]: inactive
- Potency [7]: inactive
- Potency [8]: inactive

Compound: Cc1cn2cc(C(=O)N(C)CCO)cc(N[C@@H]3CCOc4cccc(C)c43)c2n1
- Potency [1]: inactive
- Potency [2]: inactive
- viability [3]: 112%
- Potency [5]: inactive
- Potency [6]: inactive
- Potency [7]: inactive
- Potency [8]: inactive
- Potency [9]: inactive

Compound: Cc1cnc(-c2cc(N3CCN(C(=O)CCS(C)(=O)=O)CC3)ncc2Cl)c(C)c1
- Potency [1]: inactive
- Potency [2]: inactive
- viability [3]: 112%
- Potency [4]: inactive
- Potency [5]: inactive
- Potency [6]: inactive
- Potency [7]: inactive
- Potency [8]: inactive
- Potency [9]: inactive

Compound: Cc1ccc(S(=O)(=O)N2CCC[C@H]2c2ccc(F)cc2)cc1
- Potency [1]: inactive
- Potency [2]: inactive

Compound: C1=C/COCc2cc(ccc2OCCN2CCCC2)Nc2nccc(n2)-c2cccc(c2)COC/1
- Potency [1]: inactive
- Potency [2]: inactive
- Potency [3]: 4.17 µM (active)
- Potency [4]: 3.32 µM (active)
- Potency [5]: 0.0132 µM (active)
- Potency [6]: 2.09 µM (active)
- Potency [7]: 1.18 µM (active)
- Potency [8]: 1.86 µM (active)
- Potency [9]: 2.35 µM (active)

Compound: COCCNCc1ccc(-c2cc3nccc(Oc4ccc(NC(=O)C5(C(=O)Nc6ccc(F)cc6)CC5)cc4F)c3s2)nc1
- Potency [1]: inactive
- Potency [2]: inactive
- Potency [3]: 13.2 µM (active)
- Potency [6]: 2.95 µM (active)
- Potency [7]: 8.33 µM (active)
- Potency [8]: 8.33 µM (active)
- Potency [9]: 5.25 µM (active)

Compound: Nc1ncnc2c1ncn2[C@@H]1O[C@H](CO)C[C@H]1O
- Potency [1]: inactive
- Potency [2]: inactive
- Potency [4]: inactive
- Potency [5]: inactive
- Potency [8]: inactive
- Potency [9]: inactive

Compound: Cc1cc(C(C)Nc2ccccc2)c2nc(N3CCOCC3)cc(=O)n2c1 (stereo not given)
- Potency [1]: inactive
- Potency [2]: inactive
- viability [3]: 91.4%
- Potency [4]: 2.63 µM (active)
- Potency [5]: 16.6 µM (active)
- Potency [7]: 16.6 µM (active)
- Potency [8]: 18.6 µM (active)
- Potency [9]: 23.5 µM (active)

Compound: CC(O)c1cc(C(=O)N[C@@H](C)Cn2ccc(-c3ccc(C#N)c(Cl)c3)n2)n[nH]1 (stereo not given in full)
- Potency [1]: inactive
- Potency [2]: inactive
- Potency [5]: inactive
- Potency [8]: 16.6 µM (active)
- Potency [9]: inactive

Compound: COc1cc(CNC(=O)CCCC/C=C/C(C)C)ccc1O
- Potency [1]: inactive
- Potency [2]: inactive
- Potency [3]: 14.8 µM (active)
- Potency [4]: inactive
- Potency [6]: 6.61 µM (active)
- Potency [9]: 10.5 µM (active)

Compound: Cc1ccccc1-n1nc(-c2c(-c3ccc(F)cc3)nn3c2NC[C@@H](CO)C3)ccc1=O
- Potency [1]: inactive
- Potency [2]: inactive
- Potency [5]: inactive
- Potency [6]: inactive
- Potency [8]: inactive
- Potency [9]: inactive

Compound: C=C1C[C@H](O)[C@@H](O)[C@@]2(C)C1[C@@H](O)[C@H]1OC(=O)C3[C@@H](C)[C@@H](O)[C@H](O)C2[C@]31C (stereo not given in full)
- Potency [1]: inactive
- Potency [2]: inactive

Compound: Cc1cc2c(cc1C1(c3ccc(C(=O)O)cn3)CC1)C(C)(C)CCC2(C)C
- Potency [1]: inactive
- Potency [2]: inactive
- viability [3]: 114%
- Potency [5]: 0.0209 µM (active)
- Potency [7]: inactive
- Potency [8]: inactive
- Potency [9]: inactive

Compound: NC(=O)c1cccc(-c2cc(Nc3ccc(OC(F)(F)F)cc3)ncn2)c1
- Potency [1]: inactive
- Potency [2]: inactive
- Potency [5]: 16.6 µM (active)
- Potency [6]: 1.86 µM (active)

Compound: C=C1CCC2C(C)(C(=O)O)CC(O)CC2(C)C1CC/C(C)=C/C(=O)O (stereo not given)
- Potency [1]: inactive
- Potency [2]: inactive

Compound: Nc1ncnc2c1C(=O)N(c1ccc(C3CCC(CC(=O)O)CC3)cc1)CCO2 (stereo not given)
- Potency [1]: inactive
- Potency [2]: inactive
- viability [3]: 105%
- Potency [5]: inactive
- Potency [6]: inactive
- Potency [7]: inactive
- Potency [8]: inactive
- Potency [9]: inactive

Compound: Cc1cccc(-c2[nH]c(CNc3ccccc3F)nc2-c2ccc3ncnn3c2)n1
- Potency [1]: inactive
- Potency [2]: inactive
- viability [3]: 100%
- Potency [7]: inactive
- Potency [8]: inactive
- Potency [9]: inactive

Compound: CN1CCc2c(c3ccccc3n2Cc2ccc(C(=O)NO)cc2)C1
- Potency [1]: inactive
- Potency [2]: inactive
- Potency [3]: 20.9 µM (active)
- Potency [4]: 20.9 µM (active)
- Potency [5]: 20.9 µM (active)
- Potency [6]: 9.34 µM (active)
- Potency [8]: 20.9 µM (active)
- Potency [9]: 23.5 µM (active)

Compound: Cc1cccc(Oc2cnc(=O)[nH]c2)c1
- Potency [1]: inactive
- Potency [2]: inactive
- viability [3]: 115%
- Potency [4]: inactive
- Potency [5]: inactive
- Potency [6]: inactive
- Potency [7]: inactive
- Potency [8]: inactive
- Potency [9]: inactive

Compound: CCn1nc(C2CCN(C(=O)CCO)CC2)nc1-c1cnc(N)c(-c2nnc(C(C)(C)C)o2)n1
- Potency [1]: inactive
- Potency [2]: inactive
- Potency [4]: 1.18 µM (active)
- Potency [5]: 5.9 µM (active)
- Potency [6]: 16.6 µM (active)
- Potency [7]: 5.9 µM (active)
